This note sets out measurements from ChEMBL document CHEMBL3988442, “University of Dundee, Small-Polar-MMV Screening Library” (2021).

Each structure is given as a SMILES string. Screen size: about 69,000 compounds; about 1,000 (1.4%) showed an effect of 50% or more. The sample holds strong results, similar compounds and a random draw of the others, so the mix is not that of the screen.

The subject of this assay is Leishmania donovani. The assay is described as follows: Leishmania intramacrophage assay. In kind it is functional, organism-based. More on the design: scale not given: in the data most compounds retested in dose-response had high values.

As for `Cc1nc(CN2CCC3(C2)CN(C(=O)c2ccc[nH]2)C3)cs1`, for the setting “30.3 µM, […]”, the “Percent Effect” value is 35.81%.

With `Cc1nc(CN2CCC23CCN(Cc2ccoc2)CC3)cs1`, under “30.3 µM, […]”, the “Percent Effect” value turned out to be 63.43%.

For `CCCc1nc(CN(CC)C(=O)c2ccc3ncsc3c2)no1`, the “Percent Effect” value (30.3 µM, […]) was -29.17%.

`COc1ccc(-c2nccn2CC(O)CN2CCCC2)c(F)c1` (stereo not drawn): the “Percent Effect” value (30.3 µM, […]) came to 5.05%.

Turning to `COc1ccc2cnn(CC(=O)NC3CCCCC3)c(=O)c2c1OC`, the “Percent Effect” value (30.3 µM, […]) is given as 14.43%.

For the compound `CNS(=O)(=O)CCn1cc(-c2ccc(OC)c(OC)c2)nn1`, the “Percent Effect” value (30.3 µM, […]) is given as 27.44%.

As for `CCn1cc2c(n1)C(COC)CN(C(=O)COc1ccccc1C)C2` (stereo not drawn), the “Percent Effect” value (30 µM, 30.03 µM) was -0.4533%.

With `CC(C)c1ncncc1C(=O)N1CCN(Cc2ccccn2)CC1`, for the setting “30 µM”, the “Percent Effect” value is 24.52%.

For `NC(=O)c1cccc(OCC(=O)NS(=O)(=O)c2ccc3c(c2)CCC3)c1`, where the note is “30 µM”, the “Percent Effect” value was determined as 8.199%.

As for `Cc1nn(C)c(N2CCOCC2)c1CNC1COc2ccccc2C1` (stereo not drawn), the “Percent Effect” value (30 µM) worked out at 6.69%.

`CC(=O)NCCCc1ncnn1-c1cccc(Cl)c1`: for the setting “30.3 µM, […]”, the “Percent Effect” value was -4.184%.

With `O=C(NCC(=O)N1CCCc2ccccc21)c1c(O)cc(F)cc1F`, the “Percent Effect” value (30 µM) is listed as 16.08%.

`O=C(NCCC(=O)N1CCCc2ccccc21)c1c(O)cc(F)cc1F`: the “Percent Effect” value (30 µM, 30.03 µM) is listed as 50.32%.

With `O=C(NCCC(=O)N1CCCc2ccccc21)c1c(F)cccc1F`, the “Percent Effect” value (30 µM) came out at 15.29%.

In the case of `Cc1ccc(CN2C[C@@H]3[C@@H](C(=O)NCC(C)C)CCS(=O)(=O)[C@@H]3C2)cc1.O=C(O)C(F)(F)F`, the “Percent Effect” value (30.3 µM, […]) is -6.029%.

For `CCc1nnc(SCC(=O)Nc2cc(C(C)(C)C)nn2C)[nH]1`, the “Percent Effect” value (30.3 µM, […]) stood at 21.82%.

As for `CCc1cc(NC2CCS(=O)(=O)CC2)nc(N2CCCCC2)n1`, the “Percent Effect” value (30.3 µM, […]) was -6.887%.

`CCc1cc(NCC(N)=O)nc(N2CCCCC2)n1`: the “Percent Effect” value (30.3 µM, […]) stood at 21.93%.

Take `CCc1cc(NC2CCN(CC(N)=O)CC2)nc(N2CCCCC2)n1`: the “Percent Effect” value (30.3 µM, […]) amounted to 55.44%.

Regarding `CCc1ccsc1C(=O)N1CCN(C(=O)c2ccc(C)o2)CC1`, for the setting “30.3 µM, […]”, the “Percent Effect” value is 56.23%.

`CCc1ccsc1C(=O)N1CCS(=O)(=O)CC1`: the “Percent Effect” value (30.3 µM, […]) came out at 9.315%.

Take `COC(=O)c1sccc1CN1CCN(C(=O)c2ccc(C)o2)CC1`: the “Percent Effect” value (30.3 µM, […]) was determined as 23.22%.

As to `O=C(c1ccc2[nH]c(=O)[nH]c2c1)N1CCC(Nc2cccnn2)CC1`, where the note is “30 µM”, the “Percent Effect” value is recorded as -0.4678%.

With `Oc1c(F)cc(CNc2cccc(-c3nnc[nH]3)c2)cc1F`, the “Percent Effect” value (30.3 µM, […]) turned out to be 16.51%.

Regarding `Oc1ccc(Br)c(CNc2cccc(-c3nnc[nH]3)c2)c1`, the “Percent Effect” value (30.3 µM, […]) worked out at 51.72%.

`c1cc(NCc2ccsc2)cc(-c2nnc[nH]2)c1`: the “Percent Effect” value (30.3 µM, […]) came out at 34.15%.

Regarding `CN(CCO)C(=O)Nc1ccn(-c2cccc(C(F)(F)F)c2)n1`, the “Percent Effect” value (30.3 µM, […]) was determined as 13.55%.

For the compound `Cc1nc2n(n1)CC(NCc1csc(-c3ccsc3)n1)CC2` (stereo not drawn), the “Percent Effect” value (30 µM) came to 1.329%.

As for `O=C(NC[C@H]1OC[C@@H](NC2COC2)[C@@H]1O)c1cccs1`, for the setting “30.3 µM, […]”, the “Percent Effect” value was 17.79%.

Regarding `Cc1ccc2c(c1)C(=O)NCC1(CCN(C(=O)c3cc(C)no3)CC1)O2`, the “Percent Effect” value (30.3 µM, […]) is recorded as 77.82%.

As for `Cc1ccc2c(c1)C(=O)NCC1(CCN(C(=O)c3ccccn3)CC1)O2`, for the setting “30.3 µM, […]”, the “Percent Effect” value was determined as 39.06%.

Regarding `Cc1ccc2c(c1)C(=O)NCC1(CCN(C(=O)c3ccnn3C)CC1)O2`, the “Percent Effect” value (30.3 µM, […]) is listed as 23.56%.

In the case of `Cc1cccc(C)c1OC1CN(C(=O)C2CC(=O)N(C(C)(C)C)C2)C1` (stereo not drawn), the “Percent Effect” value (30.3 µM, […]) was 48.27%.
